Measured values reported in ChEMBL document CHEMBL3433997, “St. Jude Leishmania screening dataset” (2016).

Experiments:
Format in all cases: functional
[1] = target: Solute carrier family 2, facilitated glucose transporter member 1 (Homo sapiens) (UniProt P11166); assay: ST_JUDE_LEISH: Cytotoxicity at 2uM final concentration against transgenic Leishmania Mexicana promastigotes LmGLUT1 that are glucose transport deficient and complemented with the human glucose transporter GLUT1. Activity is measured by DNA content using SYBR green in vitro
Sequence of Solute carrier family 2, facilitated glucose transporter member 1 (Homo sapiens) (P11166 whole entry): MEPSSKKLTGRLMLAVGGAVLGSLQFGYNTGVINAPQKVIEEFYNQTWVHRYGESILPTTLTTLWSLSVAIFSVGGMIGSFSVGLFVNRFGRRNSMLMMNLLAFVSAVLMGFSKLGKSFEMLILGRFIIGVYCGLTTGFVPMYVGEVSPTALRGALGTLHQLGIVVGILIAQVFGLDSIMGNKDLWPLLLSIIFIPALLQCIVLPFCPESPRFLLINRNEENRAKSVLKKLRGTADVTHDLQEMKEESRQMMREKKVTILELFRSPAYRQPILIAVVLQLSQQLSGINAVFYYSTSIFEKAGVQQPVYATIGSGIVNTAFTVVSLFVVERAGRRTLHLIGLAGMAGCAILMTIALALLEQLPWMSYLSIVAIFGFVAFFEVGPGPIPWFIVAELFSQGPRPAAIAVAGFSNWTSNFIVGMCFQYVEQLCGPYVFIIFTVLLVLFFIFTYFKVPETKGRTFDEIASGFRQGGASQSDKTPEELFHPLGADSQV

[2] = target: Hexose transporter 1 (Plasmodium falciparum) (UniProt O97467); assay: ST_JUDE_LEISH: Cytotoxicity at 2uM final concentration against transgenic Leishmania Mexicana promastigotes LmPfHT that are glucose transport deficient and complemented with the Plasmodium falciparum hexose transporter. Activity is measured by DNA content using SYBR green in vitro
[3] = target: Glucose transporter (Leishmania mexicana) (UniProt O61059); assay: ST_JUDE_LEISH: Cytotoxicity at 2uM final concentration against transgenic Leishmania Mexicana promastigotes LmGT2 that are glucose transport deficient and complemented with the L. Mexicana glucose transporter 2. Activity is measured by DNA content using SYBR green in vitro

Structure (SMILES)	inhibition [1]	inhibition [2]	inhibition [3]
CCCCNC[C@@H](O)[C@H](Cc1ccccc1)NC(=O)c1cc(NCC)cc(N2CCCCS2(=O)=O)c1	4.19%	2.9%	3.45%
O=c1cc(NC[C@H]2CCC[C@@H]2NC2CCCc3c2[nH]c2ccccc32)[nH]c2ccccc12 (stereo partly drawn)	0.74%	-1.31%	5.67%
Cc1nc(N)nc(N)c1-c1ccc(Cl)c(Cl)c1	6.9%	5.53%	5.34%
Cc1ccc(S(=O)(=O)c2nc(S(=O)(=O)c3ccccc3)sc2NCC2CCCO2)cc1 (stereo not drawn)	11.8%	11.1%	9.48%
COc1ccc(Cn2c(Nc3cccc(C(F)(F)F)c3)nc3ccc(C(=O)NCCN4CCCC4)cc32)cc1Cl	8.87%	6.74%	14.2%
COc1ccc(Nc2nccc(-c3ccc(NC(=O)c4cc5cc(F)ccc5[nH]4)cc3)n2)cc1	-0.57%	0.09%	-1.37%
O=C(Nc1cccc(CN2CCN(C(=O)c3cccs3)CC2)c1)c1cccs1	2.53%	2.59%	2.26%
COc1ccc2cc(-c3nc(-c4c(Cl)cccc4Cl)[nH]c3-c3ccnc(NCCCN4CCCCC4C)c3)ccc2c1 (stereo not drawn)	0.59%	-0.07%	0.19%
O=c1cnc2ccc(F)cc2n1CCN1CCC(NCc2cc(-c3ccccc3)cs2)CC1	28.4%	32.4%	48.5%
CCN(CC)CCCN(C(=O)Nc1ccc(C#N)cc1)c1nc(-c2ccc(F)cc2)cs1	-0.54%	2.42%	-0.41%
CN1CCC(C(=O)Nc2cccc(-c3cccc(-c4nc5cc(F)ccc5[nH]4)c3)c2)CC1	4.7%	5.02%	6.69%
CCOc1cc(C)ccc1N1CCN(CCN2CCC(NC(=O)c3ccc(-c4ccc(C#N)cc4)cc3)CC2)CC1	1.65%	1.91%	2.27%
Cc1ccc(Nc2nc(C)cc(N3CCN(CCc4ccccc4)CC3)n2)cc1	3.08%	3.31%	-1.99%
CCCc1nc2c(N3CC(NC(=O)/C=C/c4ccccc4)C3)cccc2n1C1CC1	9%	7.28%	8.19%
COc1cc2c(cc1S(=O)(=O)c1ccc(OCc3ccc(Cl)cc3)cc1)CCN(Cc1ccc(NC(C)=O)s1)CC2	4.82%	4.31%	-0.61%
FC(F)(F)COc1ccc2ccccc2c1CNCCCCCCNCc1c(OCC(F)(F)F)ccc2ccccc12	1.61%	0.57%	-1.38%
O=[N+]([O-])c1cccc(CNCC2CCN(Cc3ccc(C(F)(F)F)cc3)CC2)c1	0.44%	5.74%	6.41%
CCCc1ccc(S(=O)(=O)NC2CCN(C(=O)Nc3ccc(I)cc3)CC2)cc1	5.43%	5.51%	5.03%
C=C1N(C)c2cc([N+](=O)[O-])c(N)cc2C1(C)C	0.68%	-0.1%	-1.11%
CCc1ccccc1-c1csc(C(=O)NCC2CCN(Cc3ccc(C(C)(C)C)cc3)C2)c1 (stereo not drawn)	6.04%	4.94%	4.81%
Cc1cc(C(=O)CSc2nc3ccccc3n2-c2ccccc2)c(C)n1C1CCS(=O)(=O)C1 (stereo not drawn)	0.82%	-1.32%	0.44%
COc1ccc(-c2csc3ncnc(Cl)c23)cc1OC	3.91%	3.53%	-0.23%
Nc1nc2c(ncn2OC[C@H](CO)OCP(=O)(O)O)c(=O)[nH]1	0.43%	-1.69%	-1.85%
COc1cccc(-c2[nH]c3ccccc3c2CN2CCC(c3c(C)cccc3C)CC2)c1	2.03%	2.95%	-1.74%

Structure (SMILES)	inhibition [1]	inhibition [2]	inhibition [3]
O=C(Nc1ccc(OC2CCN(Cc3ccc(F)cc3)C2)c(Cl)c1)c1ccsc1 (stereo not drawn)	4.02%	3.33%	1.2%
COc1cccc(CCNCCCCCCNCCc2ccc(Cl)cc2)c1	2.26%	2.74%	2.55%
Cc1cc(NC(=O)Nc2cccc(N(C)C)c2)c2ccccc2n1	2.29%	2.59%	1.12%
CSc1ccc2ccccc2c1CNCCCCCCNCc1c(SC)ccc2ccccc12	1.24%	0.13%	1.41%
COc1ccc(C(=O)N[C@@H](CC(C)C)C(=O)N[C@H](/C=N/NC(=O)c2ccccc2)CCc2ccccc2)cc1OCCN1CCOCC1	-0.43%	3.34%	6.8%
Oc1ccc2[nH]c(-c3cccs3)nc2c1CN1CCC(N2CCCC2)CC1	3.78%	6.78%	5.89%
NS(=O)(=O)c1cccc(Br)c1	2.38%	0.12%	2.22%
CC(C)CC(=O)N(Cc1ccc(-c2ccc(CNC3Cc4ccccc4C3)cc2)cc1)C1CCNCC1	8.37%	5.79%	10.6%
CN(C)C(=O)c1ccc(CN(Cc2ccc(OC(C)(C)C)cc2)Cc2ccc3c(c2)OCCO3)cc1	0.59%	2.04%	0.26%
c1ccc(Oc2ccc(Nc3ccnc(Nc4ccc5cn[nH]c5c4)n3)cc2)cc1	3.91%	3.81%	1.54%
O=C(Nc1cccc(-c2nn3ccccc3c2-c2ccnc(Nc3cccc(C(F)(F)F)c3)n2)c1)c1c(F)cccc1F	0.32%	1.06%	0.07%
Cc1ccccc1C1CCN(C2CCC(NC(=O)/C=C/c3cc(F)ccc3C(F)(F)F)CC2)CC1 (stereo not drawn)	0.1%	-0.94%	1.99%
Cc1c(OC(C)C)nc2ccccc2c1C(=O)N[C@H](c1cccc(F)c1)C1CC1	0.15%	-0.55%	-0.32%
CNC(=O)c1cnc(Nc2ccc(N3CCN(C)CC3)cc2)nc1Nc1cccc(OC(C)C)c1	3.75%	1.38%	-7.72%
CS(=O)(=O)c1cccc(-c2cnc(N)c3cc(-c4ccc(F)cc4)ccc23)c1	2.85%	1.64%	1.35%
COc1ccc(-c2ccc(NC(=O)c3ccc(C#N)cc3)cc2)cc1CN1CCNCC1	10.9%	7.81%	5.48%
CN(C)CCN(C)Cc1ccc(-c2ccc(NC(=O)c3cccc(Cl)c3)cc2)cc1	7.23%	6.44%	6.55%
CC(C)Sc1nc2c(c(=O)n1CCc1ccccc1)C1(CCCC1)Cc1ccccc1-2	1.78%	2.51%	2.88%
Cc1cc(-c2ccc(NC(=O)N3CCc4cc(Br)c(N5CCN(C)CC5)cc43)cc2)cc(C)n1	9.14%	8.41%	10.1%
Cc1cc(OCC2CCN(c3ncc(C(=O)Nc4ccccc4)cc3Cl)CC2)ccc1F	1.05%	-2.28%	0.4%
Cc1cccc2nc(-c3cccc(-c4cccc(NC(=O)Nc5ccc(Cl)c(Cl)c5)c4)c3)[nH]c12	-0.37%	-0.17%	-0.99%
NC(=O)COc1c(C2CCN(CCCCNC(=O)c3ccc(-c4ccc(Cl)cc4)c(O)c3)CC2)ccc2c1CCCC2	-0.69%	2.57%	2.53%
CCCc1cc2c3c(N)nc(N)nc3ccc2n1C(CC)CC	46.3%	54.9%	42.6%
COc1ccc(CNCc2ccc(-c3cccc(-c4nc5cc(F)ccc5[nH]4)c3)cc2)cc1	1.04%	4.45%	-2.49%

Structure (SMILES)	inhibition [1]	inhibition [2]	inhibition [3]
OCCN1CCN(C(=S)Nc2ccccc2)CC1	4.19%	3.14%	3.02%
CN1CCC(N(Cc2ccc(N3CCN(Cc4c[nH]c5ccc(Cl)cc45)CC3)nc2)C2CC2)CC1	9.81%	4.81%	10.7%
C=CCn1cc(C2CCN(CCCCNC(=O)c3sc(-c4ccc(C(F)(F)F)cc4)nc3CO)CC2)c2cc(OC)ccc21	1.93%	3.91%	4.35%
COc1ccc2ncc(C#N)c(CCN3CCC(NCc4ccc5c(c4)NC(=O)CO5)CC3)c2c1	12.7%	9.55%	8.73%
COc1ccc(OC)c(CC2c3ccc(Br)c(O)c3CCN2C)c1 (stereo not drawn)	1.36%	1.41%	2.33%
Cn1cnc(CCNC(=O)c2ccc(-c3ccc(-c4nc5cc(C(F)(F)F)ccc5[nH]4)s3)cc2)c1	2.93%	3.77%	3.14%
FC(F)(F)c1cccc(CNCCCCCNCc2ccc(Cl)cc2)c1	2.96%	1.16%	-0.19%
O=S(=O)(c1ccc(Cl)cc1Cl)N1CCCCC(c2ccc(C(F)(F)F)cc2)=N1	0.38%	0.43%	1.07%
CCOc1ccc(NC(=O)c2cccc(CN3CCCN(Cc4cccc(O)c4)CC3)c2)cc1	-0.94%	0.07%	0.81%
COc1cc2nc(N3CCC(CNC(=O)c4ccc(-c5ccc(C(=O)N(C)C)cc5C)cc4)CC3)nc(N3CCN(C)CC3)c2cc1OC	-0.31%	0.88%	1.23%
CCc1ccc2c(c1O)CCN(C)C2Cc1ccccc1Cl (stereo not drawn)	8.14%	5.29%	11.8%
O=C(NC1CCCCC1)N(Cc1ccc(-c2ccc(CNC3CCCC3)cc2)cc1)C1CCN(Cc2ccccc2)CC1	1.76%	3.96%	5.15%
CC(C)N1CCC(N(Cc2ccc(-c3ccc(C(F)(F)F)cc3)cc2)C(=O)Cn2c(CCc3cccc(F)c3F)cc(=O)c3ccccc32)CC1	0.12%	1.55%	1.16%
CCOC(=O)c1ccc(NC(=O)Nc2cccc(-c3cccc(-c4nc5cc(F)ccc5[nH]4)c3)c2)cc1	0.68%	2.75%	3.67%
COc1ccc(C(=O)NC2CCN(c3ccnc4cc(Cl)ccc34)C2)cc1 (stereo not drawn)	1.59%	1.83%	0.51%
COc1ccc(-c2cc3ncn(CC(=O)N4CCN(c5cccc(OC)c5)CC4)c(=O)c3s2)cc1	2.19%	3.48%	2.45%
COc1cc(NC(=O)Nc2cc(C)nc3ccccc23)cc(OC)c1	0.54%	0.94%	2.05%
O=C1Nc2cccc3c2C1(CCCN1CCC(c2c[nH]c4cc(C(F)(F)F)ccc24)CC1)CCC3 (stereo not drawn)	-0.49%	-2.03%	-0.71%
O=C(c1cc2cccc([N+](=O)[O-])c2[nH]1)N1CCC(CCN2CCC(c3c[nH]c4ccccc34)CC2)CC1	1.52%	12.8%	2.6%
NC(=O)c1ccc(NC(=O)CN(Cc2ccc(Cl)cc2)S(=O)(=O)c2ccccc2)cc1	7.52%	5.01%	7.46%
COc1ccc(OCC(=O)Nc2cc(-c3nc4ccccc4[nH]3)ccc2Cl)cc1	6.17%	6.14%	3.14%
N=C1N=C(N)NC2(CCCCC2)N1OCCCOc1cccc2ccccc12	54.1%	60%	37.9%
Cc1ccc(NC(=O)c2ccc(CN3CCCN(Cc4cccc(O)c4)CC3)cc2)cc1C	0.9%	0.45%	4.65%
